# Assay results: the supplement of paper PMC10981050
# Values joined by “and” are separate entries in the source; they are usually repeats but may differ in a detail not shown here. Equal values may be shown once. Where a name gives a salt, the structure may show the parent alone.
# How the values were obtained:
# Test in all cases: cell viability relative to vehicle control; higher = less cytotoxic
# Conditions in all cases: 10 µM
# K562 = system: K562
# Outline: (§1)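 CRISPR-edited mutant clones and isogenic wild-type clones from four leukaemia lines were screened against Selleck bioactive, kinase and epigenetic probe libraries, with identity-inconsistent compounds excluded. Each compound was acoustically dispensed at a single 10 µM dose into 384-well plates holding 2000 cells in 50 µL medium per well. After 48 h the supernatant was removed and CellTiter-Glo luminescence was read. Viability was expressed as percent of the on-plate vehicle control and analysed in Genedata Screener.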
# MARIMO = system: MARIMO
# Outline: as §1
# MOLM14 = system: MOLM14
# Outline: as §1
# OCI-AML2 = system: OCI-AML2
# Outline: as §1
SMILES,cell viability (K562; SRSF2 genotype: SRSF2 P95H/wt),cell viability (K562; SRSF2 genotype: SRSF2 wt/wt) [%],cell viability (MARIMO; SRSF2 genotype: SRSF2 P95H/wt) [%],cell viability (MARIMO; SRSF2 genotype: SRSF2 wt/wt) [%],cell viability (MOLM14; SRSF2 genotype: SRSF2 P95H/wt) [%],cell viability (MOLM14; SRSF2 genotype: SRSF2 wt/wt) [%],cell viability (OCI-AML2; SRSF2 genotype: P95H/wt) [%],cell viability (OCI-AML2; SRSF2 genotype: wt/wt) [%]
COc1ccc(C=O)cc1 [p-Anisaldehyde],107% and 99.7%,111,103,103,105,104,97.2,117
C[C@@H]1CC[C@H]2[C@@H](C)C(=O)O[C@@H]3O[C@@]4(C)CC[C@@H]1[C@]32OO4 [Artemisinin],83% and 79.2%,78.7,74.8,93.3,85.8,87.3,84.6,98.2
CN1CCN(c2nc3ccccc3nc2Cl)CC1,96.3% and 106%,98.8,93.1,103,105,109,107,102
CC(=O)OCC1=C(C(=O)O)N2C(=O)C(N)C2SC1 (stereo not given) [7-Aminocephalosporanic acid],107% and 103%,102,101,108,111,107,109,110
CC(C)NCC(O)c1ccccc1Cl (stereo not given) [Clorprenaline HCL],98.2% and 96.8%,104,98.2,107,95.2,101,108,99.1
CCCCCc1cc(O)cc(O)c1 [Olivetol],102% and 99.9%,110,87.2,96.8,101,107,111,112
COC(=O)c1ccccc1C(=O)OC [Dimethyl phthalate],86.9% and 85.8%,84,85.6,93.4,87.5,85.8,89.5,80.7
OC1CC2CCC(C1)N2 (stereo not given) [Nortropine Hydrochloride],101% and 98.7%,101,102,107,97.2,102,105,94.8
C[C@@H]1O[C@@H](O[C@H]2C[C@@H](O)[C@]3(CO)[C@H]4[C@H](O)C[C@]5(C)[C@@H](C6=CC(=O)OC6)CC[C@]5(O)[C@@H]4CC[C@]3(O)C2)[C@H](O)[C@H](O)[C@H]1O [Ouabain],10.4% and 12.3%,12.4,10.7,4.01,3.34,0.78,0.73,2.79
CCc1c(C(=O)C(N)=O)c2c(OCC(=O)O)cccc2n1Cc1ccccc1,93.5% and 89.8%,88.8,82.6,92,93.1,95.2,84,90.6
